The text below walks through data of PubChem BioAssay AID1159506 (National Center for Advancing Translational Sciences (NCATS), 2015).

Over roughly 59,000 sequences, the read-out has its median near -0.00055; the lowest 2% begin near -2. Many of the other results were omitted from the sample, so the lowest values are more common in it than they were.

A short description of the assay: Identification of proteins required for the processing of the EWS-FLI1 nascent transcript.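 Further: robust z of luciferase light less the median z of siRNAs with the same seed.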 The conditions noted are these: TC32 Ewing sarcoma NR0B1-luc vs CMV-luc (EWS-FLI1 target promoter against control promoter), 48 h; screened at 20 nM (by protocol). The method, boiled down: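 TC32 Ewing sarcoma cells carrying NR0B1-promoter or CMV-promoter luciferase reporters were reverse-transfected with single siRNAs at 20 nM, three per gene genome-wide. Luminescence was read after 48 h and normalized to non-targeting controls.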
Take UCAUUUUCGACCACCUUUC against WBSCR16: the seed-corrected z-score is -0.738.
Take UGUUGAUAAGUUACCAUCC against GPCPD1: the seed-corrected z-score amounted to 0.968.
On to UGAGGGUUGAGUGUAAGUC against FUK, for which the seed-corrected z-score was -0.673.
For the sequence UAAGCGGUUCAUGCUGUGG against CPA5, the seed-corrected z-score turned out to be -0.872.
To GUGUGCAUCAGAUGCUCUG against NUTM2F belongs 1.15.
Then UGACUGACAACUUCUGGAU against PAK6, with -0.344; and UGACUGUUCACGGAAUUCU against TGM3, with -0.755; and UAGGGAACUCGUAUCUAGC against RNF213, with 0.191.
To AUAGGCAUAUGGUUAGGCC against SS18 belongs -2.03; to GAUGUAGAAGCCAUAGUUC against NIPAL4, 0.499.
Consider UCAAGGAUAAGAGAGAUUG against RORC, for which the seed-corrected z-score was 0.034.
Sequence UUUCAAUCCUUCCUCCUUA against IFNA7 showed a seed-corrected z-score of -0.487.
UAAGGAUAUUUGCUAAGGC against HMGCLL1 displayed a seed-corrected z-score of -0.796.
With AAAGGGAUGCUCCAAGCGC against NME3, the seed-corrected z-score was 0.482.
Turning to UUAAAUACAGCUCCUGUUA against AQP11, the seed-corrected z-score was 0.0289.
For UUUCGGUUCCUUGAAACCA against DBNL, the seed-corrected z-score is -0.0899.
Consider UAUGGGUUCAUCAGGCUCA against SH2D2A, for which the seed-corrected z-score is -3.05.
Consider UGCUGAAUGAGGUACGUGC against ZNF550, for which the seed-corrected z-score is -0.438.
Sequence UCUUAUGUUGGUGUUGUUC against SMOC1 registered a seed-corrected z-score of 0.0653.
Then UCCCAGACUUUGACCAUGC against WDR38, with -2; and UGAAGGAUUUGUGACAUAC against ZFP28, with -0.0712.
In turn, UUUGUUACAAGCACCUACU against LOC730179 had a seed-corrected z-score of 0.536.
UCAGCACACUGUCAGGUAC against USB1: the seed-corrected z-score stood at 0.878.
AACGAUGAUAGAAUUUACG against CLEC16A gave a seed-corrected z-score of -2.32.
In the case of UCCGGGUUCAGCAUGUCCA against ESPN, the seed-corrected z-score is -0.679.
To UUUUCGCUACUUGAGUUGC against SLC35F5 belongs -1.12; to AAGUUGAAGAUAAGAGUCC against C11orf63, -0.178; to UACAGCAUAAUCUCAUUUG against BPY2, 0.91.
AAUACUUGAAGGAAUAGGC against SUPT6H yielded a seed-corrected z-score of -5.83.
To UUUGGGAUCUAUCAAUUUG against HNRNPDL belongs 0.695; to UUUGAUUUGGUUGUGACCC against ZYX, -0.301; to UCUAGUACUACAUUGGCUU against FLJ32255, -1.66.
As for UUCAGGGCAUUUAAAGGGC against ZNF629, the seed-corrected z-score is -0.898.
In the case of UUCGUUGCAAAUCCCAUGC against SPTLC2, the seed-corrected z-score was -3.22.
Then AAUCUUUGGAGUACGCUGG against B2M, with -0.0765; and UGGGUUGUAGAGAUCUACC against AKAP4, with 0.156; and UGGGAUGAGAGACUCCUCC against C6orf25, with -0.121.
In the case of ACCUCUUCAACAUCUAACC against GEMIN4, the seed-corrected z-score stood at 0.118.
Take UAUGUGACGAGGGUCAUGC against THBS1: the seed-corrected z-score was -2.07.
Sequence UGCAAUAGCAGAGUAUUCC against UBE2Q1 came in with a seed-corrected z-score of 0.662.
In turn, UCUUCUCGAACAGAGGUCG against F2 returned a seed-corrected z-score of -0.0868.
As to UAACUGAAUGGCAUCCCGG against C6orf226, the seed-corrected z-score was 0.21.
Consider UACGAGGAUGUUGUAUUCC against N4BP1, for which the seed-corrected z-score was -0.092.
UGCCUGGAGAGAGUGUACG against PGLYRP1 registered a seed-corrected z-score of -0.292.
For UUAACUGCACCAUCAGUGU against S100A8, the seed-corrected z-score was -3.04.
Turning to UGAAGGUUCAGAGUGCAAC against ISG20L2, the seed-corrected z-score was -0.949.
On to UCAAAGUCGAUUUCAAUCU against BRD4, for which the seed-corrected z-score is -2.4.
The sequence AAAGCAGUUGGAACCGUUG against KRTAP24-1 returned a seed-corrected z-score of 0.448.
As to AUCUCAUAAAAGAUCAUCC against NUTM1, the seed-corrected z-score is -0.0209.
Turning to UUGAUCACCUCAGAGGCCG against USE1, the seed-corrected z-score is -1.2.
UUCUCCGUUUCUGUUAUGC against SYCP2L: the seed-corrected z-score turned out to be 0.199.
Turning to ACAUGGCUGAUUAAUGUGG against ZNF890P, the seed-corrected z-score is -0.143.
Regarding UCGUGGUCUUCUAUUGUUC against GRB14, the seed-corrected z-score is -0.556.
Consider UCUGUUCCAAUACUGCUUG against CD209, for which the seed-corrected z-score was -0.501.
Then AGUUUCUCAAUGUCUGGGC against PAGR1, with -3.83; and UUCUGGAUUAGAAAGGUUC against NKRF, with 0.43; and UUCCAGGUCACCAACCACC against IFITM5, with -0.607.
UCCGCUUUAACCCUGCUUC against PRDM2 displayed a seed-corrected z-score of -0.723.
To UAGACGUGCACGAACACGC against MOB3A belongs -0.135.
As to UUCGUUCCAACAUAGGCUG against AGBL1, the seed-corrected z-score was -2.49.
For UUGGAGCACUGUAAAGGCC against ZFP14, the seed-corrected z-score amounted to 0.456.
To UUCGAGAGACUGACAUGCG against SYT14P1 belongs -0.0146; to AAAUCAGUGGGAAAGAUCC against DENND3, 1.04; to UUAGCUGUGAGUGCUUUCC against TNFRSF11A, -2.35.
Then UAUCGAAGAUAAAUCAGCC against SLC7A11, with 0.269; and AUACUGUUCACCGAGAAGG against TSPEAR, with -3.82.
For UUUGGGAUUUCCAUUGUCU against LRP2BP, the seed-corrected z-score is 0.259.
With ACAACUAUGAUUUUAAGGC against ACSL1, the seed-corrected z-score was 0.252.
Then AUAUCAACAAGCCCAAUUC against KCNB2, with -0.883.
For UUUAUCAUUAGGGCUAGGG against DHRS4L1, the seed-corrected z-score was 0.864.
Turning to UUUCAUAGAUUAGCACUCC against PRKACB, the seed-corrected z-score is -0.257.
UAUCUUCUCACUAACACUC against PEX12 showed a seed-corrected z-score of 0.599.
In turn, AACGUAGAAAAGCAUAUCG against DENND5B had a seed-corrected z-score of -0.0535.
The sequence UGAUAUUUUGGUGCGUUGU against FBXO45 displayed a seed-corrected z-score of 0.68.
As to UCUGGUUCCUCGGCGAAGU against PRSS53, the seed-corrected z-score is -2.84.
UUUGCGAUGUUCCUCUUCC against GOLIM4 displayed a seed-corrected z-score of 0.684.
On to UAUAUGUCUCGCAUUUGCC against TRE17, for which the seed-corrected z-score amounted to -1.17.
UUAGUGAUCUGAUAGUGGG against POGLUT1: the seed-corrected z-score is 0.238.
Then GAAUGUUCAUGUGAAAUGC against ZNF365, with 1.68; and UGACGAAUCCCUGCUAUAG against TDRD5, with -0.0697; and UAGUGGAAGACGGAAAAGU against SFN, with -0.0924.
In turn, UAUAUCGACAGCUCAGCUC against SUPT6H yielded a seed-corrected z-score of -4.43.
Turning to ACAGCUAACAUGGACACUC against SHTN1, the seed-corrected z-score is 0.393.
To UUCAGUUCUAGAGGUCUGC against TMEM53 belongs -0.0791.
UUUACGAAGUUUUUGAUAG against EML1 yielded a seed-corrected z-score of -0.287.
As to AUACUUGCAGGUGUCAUUG against CD300A, the seed-corrected z-score is -0.484.
For UCUCUUUAUGCAGCUGACA against LTF, the seed-corrected z-score is -2.1.
In turn, UUUCUUCAAGGCAGUUUGC against SRGN showed a seed-corrected z-score of -1.36.
Consider UGACGUACCUAUCCACUGC against MC5R, for which the seed-corrected z-score came out at -0.731.
To UGCUGUUCUGUGCUGUUCC against ARID5A belongs -2.31; to UUCCCAUUGAUACUCAUGG against LECT1, -0.035.
In turn, UCUUCGAAAGUGACCAGCA against INTS6 displayed a seed-corrected z-score of -0.292.
To UACCGGUCGAGGCUGAUCA against HRH2 belongs -2.03.
In turn, UUAGCAUUAAAACAGGUAG against GC had a seed-corrected z-score of -0.347.
AACCGUUUCAUAAACUCCC against MCMBP gave a seed-corrected z-score of 0.188.
Turning to UUCAUCAAAUUGGACAUCU against ATP6V1E1, the seed-corrected z-score came out at -0.95.
In turn, UAUGUCCCAAAUAUACACC against SLC36A3 had a seed-corrected z-score of 0.459.
The sequence UACCCAUCCGCAUCACUGC against CD320 gave a seed-corrected z-score of 0.0894.
Take UUCUUUGCACGAAUGUCCG against PRPF6: the seed-corrected z-score was -1.74.
Then ACAGCUAUCACUGCAUGCC against OR14J1, with -3.81.
As to UCCCGGUCUGCAUUCUUCC against PHKA1P1, the seed-corrected z-score is -0.749.
UGCUCGAAAACAACCUUCU against TPI1 gave a seed-corrected z-score of 0.853.
In turn, UGCGUGAACCUCUUGAACA against TNFAIP2 registered a seed-corrected z-score of 0.027.
Consider UUCAUUAUCGAUUUUUGCC against CYB5R2, for which the seed-corrected z-score is -0.288.
In turn, UAACUUACUGAGAAUCGGC against LCP2 had a seed-corrected z-score of -1.05.
For UGGUAUUCAAAAUAGUCGC against TLK1, the seed-corrected z-score was -0.673.
Then UUUUCUCUCGUAUUAAUUG against GSDMB, with 0.329; and UUUGAUGAUCUGUAAGGCC against CNOT10, with -2.03.
Then AAGCUUCUCAUUAAUGCCC against CYB561A3, with -1.26; and UUACUAGAAUCCUCAAUUG against OXR1, with -0.746; and UAUGGGAGUGUCAAUAAUC against PDHB, with -0.681.
The sequence AUGAUGUUCACGAUGAUGG against SYT7 showed a seed-corrected z-score of -2.72.
As for UUCAGCACAGAGAAAUUCG against SHISA2, the seed-corrected z-score was 1.31.
Then UAAAUCUGCUCUCCUUUCC against LY86, with 0.785.
The sequence UCAGUAAUCAGCUUGAAUU against RPS3A yielded a seed-corrected z-score of 2.45.
Turning to AAUAUCAAUACGAUCUCUG against SNAP23, the seed-corrected z-score is -0.225.
As to UUACUGUGCUGUCUAGACC against TMEM79, the seed-corrected z-score was determined as 1.12.
As to UUCGUUACAGAACUGACCG against YEATS2, the seed-corrected z-score is -0.228.
The sequence UUCCUUGGGCCCUAUAUGU against FAM168A yielded a seed-corrected z-score of -0.129.
Turning to ACUAGGAUCACGACUUUCC against SLC30A9, the seed-corrected z-score is -0.286.
In turn, UGUCAGUAUAGCACAGAUC against EFTUD2 had a seed-corrected z-score of -2.05.
The sequence UUACUGACGACAUCAUUCC against PRPF40A yielded a seed-corrected z-score of -0.273.
Turning to UGAACAGUCGCCGCUCUCU against ZNF418, the seed-corrected z-score came to 0.482.
For the sequence UAGUGGAUGUCAAACGAGG against CTSD, the seed-corrected z-score worked out at 0.501.
With UUCUGAUGUAUGUUGAGCC against ZNF350, the seed-corrected z-score is -4.18.
UAUGGUUAGAAGAUAUCCC against IDS yielded a seed-corrected z-score of 1.1.
In the case of UUUGAUACAGUAUCUACAG against DVL1, the seed-corrected z-score is 0.326.
For the sequence UUCGAUAUUAGGGUAGCGG against SNRNP200, the seed-corrected z-score is -1.21.
Turning to UGAGUUCCGACACUCCAUC against EIF4EBP1, the seed-corrected z-score is 0.187.
On to UUCCUUCCAGGACAUGAGC against MIR503HG, for which the seed-corrected z-score is -2.21.
To UCACUUACAAAGCUCAGAG against LUZP1 belongs -1.94.
Then UGUCAUGCAAUAAGAAUCU against NLGN4Y, with 0.297; and UUAGCGGACGGAGGAAUUG against IDH3G, with 0.0869.
